According to PubChem BioAssay AID1159580 (chemical genetic matrix, 2015):
Where “and” joins values, the source holds several entries; their conditions need not be identical. Identical values can stand only once. Among all 5,500 compounds or so, about 2,000 (36%) were called active. About 18% were inconclusive and are not listed. No stated cut-off is given here; in the data, active means normalized growth mostly below about 0.91 (no sharp cut-off); inconclusive means no clear call, values can overlap the other calls; inactive means mostly above about 0.92. Some of the results follow.

Test: chemical genetic growth profiling, strain panel (AID 1159580);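 further: tested at 20 µM; growth read once vehicle control cultures reached saturation at 30 °C; 1 = growth at the plate median or of vehicle wells; lower values mean less growth of the strain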
Conditions: S. cerevisiae deletion strains, growth OD

Measured: normalized growth

COc1cnc(NS(=O)(=O)c2ccc(N)cc2)nc1
inactive: locus YAL021C, strain ccr4, hits give low values 1.01 | locus YAL026C, strain drs2, hits give low values 1 | locus YAL030W, strain snc1, hits give low values 1.01 | locus YBL061C, strain skt5, hits give low values 0.994 | locus YBR009C, strain hhf1, hits give low values 1.01 | locus YBR021W, strain FUR4, hits give low values 1.02 | locus YBR023C, strain chs3, hits give low values 0.998 | locus YBR171W, strain sec66, hits give low values 0.993 | locus YBR229C, strain ROT2, hits give low values 0.956 | locus YBR231C, strain swc5, hits give low values 0.991 | locus YBR279W, strain paf1, hits give low values 0.993 | locus YCL011C, strain gbp2, hits give low values 1 | locus YCL016C, strain dcc1, hits give low values 0.983 | locus YCL029C, strain bik1, hits give low values 0.98 | locus YCL069W, strain vba3, hits give low values 1 | locus YCR088W, strain abp1, hits give low values 1 | locus YDL005C, strain med2, hits give low values 0.997 | locus YDL035C, strain GPR1, hits give low values 0.996 | locus YDL040C, strain nat1, hits give low values 1 | locus YDL074C, strain BRE1, hits give low values 0.988 | locus YDL101C, strain DUN1, hits give low values 0.98 | locus YDL134C, strain PPH21, hits give low values 1 | locus YDL185W, strain tfp1, hits give low values 0.962 | locus YDL192W, strain arf1, hits give low values 0.972 | locus YDR001C, strain nth1, hits give low values 0.997 | locus YDR069C, strain doa4, hits give low values 1.01 | locus YDR101C, strain arx1, hits give low values 0.983 | locus YDR137W, strain rgp1, hits give low values 0.996 | locus YDR159W, strain sac3, hits give low values 0.92 | locus YDR162C, strain NBP2, hits give low values 0.992 | locus YDR195W, strain ref2 0.984 | locus YDR297W, strain sur2, hits give low values 1.01 | locus YDR318W, strain mcm21, hits give low values 0.986 | locus YDR334W, strain swr1, hits give low values 0.998 | locus YDR335W, strain msn5, hits give low values 0.993 | locus YDR388W, hits give low values 0.985 | locus YDR392W, strain spt3, hits give low values 0.925 | locus YDR502C, strain sam2, hits give low values 0.987 | locus YEL003W, strain gim4, hits give low values 1 | locus YEL037C, strain rad23, hits give low values 0.999 | locus YEL061C, strain CIN8 (second series), hits give low values 1 | locus YEL061C, strain CIN8, hits give low values 0.979 | locus YER015W, strain faa2, hits give low values 1 | locus YER016W, strain bim1, hits give low values 0.998 | locus YER110C, hits give low values 0.969 | locus YER111C, strain swi4, hits give low values 1.01 | locus YER155C, strain BEM2 (second series), hits give low values 1.02 | locus YER155C, strain BEM2, hits give low values 1 | locus YER167W, strain BCK2, hits give low values 0.99 | locus YFR010W, strain ubp6, hits give low values 0.989 | locus YGL078C, strain dbp3, hits give low values 0.978 | locus YGL086W, strain mad1, hits give low values 0.985 | locus YGL167C, strain pmr1, hits give low values 0.993 | locus YGL173C, strain kem1, hits give low values 1.01 | locus YGL227W, strain vid30, hits give low values 1 | locus YGL240W, strain doc1, hits give low values 0.994 | locus YGL248W, strain PDE1, hits give low values 0.976 | locus YGL253W, strain hxk2, hits give low values 0.994 | locus YGR135W, strain pre9, hits give low values 0.988 | locus YGR229C, strain SMI1, hits give low values 1.01 | locus YGR252W, strain gcn5, hits give low values 0.949 | locus YHR013C, strain ard1, hits give low values 1 | locus YHR027C, strain rpn1, hits give low values 0.982 | locus YHR030C, strain SLT2, hits give low values 1 and 0.997 | locus YHR079C, strain IRE1 (second series), hits give low values 0.984 | locus YHR079C, strain IRE1, hits give low values 0.989 | locus YHR094C, strain hxt1, hits give low values 0.984 | locus YHR129C, strain ARP1, hits give low values 0.997 | locus YHR142W, strain chs7, hits give low values 1 | locus YHR200W, strain rpn10, hits give low values 0.969 | locus YIL066C, strain RNR3, hits give low values 0.978 | locus YIL073C, strain SPO22, hits give low values 0.999 | locus YIL125W, strain kgd1, hits give low values 0.974 | locus YIR030C, strain dcg1, hits give low values 0.982 | locus YJL092W, strain hpr5, hits give low values 1 | locus YJL095W, strain BCK1 (second series), hits give low values 0.988 | locus YJL095W, strain BCK1, hits give low values 0.983 and 1.01 | locus YJL115W, strain asf1, hits give low values 0.993 | locus YJL129C, strain trk1, hits give low values 0.986 | locus YJL134W, strain LCB3, hits give low values 0.995 | locus YJL154C, strain vps35, hits give low values 1 | locus YJL164C, strain tpk1, hits give low values 0.981 | locus YJL166W, strain qcr8, hits give low values 1.01 | locus YJL168C, strain set2, hits give low values 0.982 | locus YJL187C, strain SWE1 (second series), hits give low values 0.965 | locus YJR043C, strain POL32, hits give low values 0.992 | locus YJR066W, strain TOR1, hits give low values 0.934
